# High-throughput results: PubChem, Sanford-Burnham Center for Chemical Genomics
# Only some compounds are listed: those with a hit (about 28% of all), similar ones and a draw of the others.
# CYP2C9 inhib = human CYP2C9 inhibition. 96,000 compounds, 20% hits. CYP2C9 Supersomes, luciferin-H conversion, luminescence. P11712. inhibition, % at 5 µM;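 active means blocking of liver enzyme CYP2C9 beyond about 50% at 5 µM, limit read from the data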
# CYP2C19 act = increases human CYP2C19 enzyme activity | P33261 | activation factor at 5 µM | 96,000 tested, under 10 active | recombinant CYP2C19, luciferin-H EGE luminescence; active compounds read high; 0 = fully inhibited enzyme, 1 = untreated enzyme;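 active means activation factor of at least 2 at 5 µM in the primary screen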;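 further: 0 = wells with 2.5 mM tranylcypromine and 1 = vehicle-only wells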
# Target sequence (P33261 whole entry, looked up): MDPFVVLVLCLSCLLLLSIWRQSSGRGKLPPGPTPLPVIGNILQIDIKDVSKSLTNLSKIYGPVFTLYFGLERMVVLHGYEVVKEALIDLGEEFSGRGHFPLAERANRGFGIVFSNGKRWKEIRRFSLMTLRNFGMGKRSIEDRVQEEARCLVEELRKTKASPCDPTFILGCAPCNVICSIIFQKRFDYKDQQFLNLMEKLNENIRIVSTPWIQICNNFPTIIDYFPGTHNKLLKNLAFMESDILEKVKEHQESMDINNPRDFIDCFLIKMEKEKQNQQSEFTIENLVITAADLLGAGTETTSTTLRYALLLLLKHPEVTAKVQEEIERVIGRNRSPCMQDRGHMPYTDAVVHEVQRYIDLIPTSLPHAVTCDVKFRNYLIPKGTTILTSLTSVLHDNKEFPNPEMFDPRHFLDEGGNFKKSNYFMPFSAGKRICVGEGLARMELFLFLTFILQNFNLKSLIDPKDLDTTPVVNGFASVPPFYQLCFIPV
# CYP2C9 activ = increases human cytochrome P450 2C9 activity. 96,000 compounds, 1.4% hits. activation factor at 5 µM. recombinant CYP2C9, luciferin-H conversion, luminescence; active compounds read high; factor 1 = untreated enzyme, 0 = blocked. P11712;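 active means activation factor of 2 or more for CYP2C9 at a 5 µM dose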;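 further: 0 = sulfaphenazole-blocked wells and 1 = vehicle-only wells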
# CYP2C19 inh = human CYP2C19 inhibition. P33261. CYP2C19 Supersomes, luciferin-H EGE luminescence, 30 min. inhibition, % at 5 µM. 96,000 compounds, 21% hits. AID 778;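 active means CYP2C19 inhibition above a set limit at 5 µM in the primary screen, cut at about 50% in these data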;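 further: plate controls were negative control wells for no effect and 2.5 mM tranylcypromine positive control for full effect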
# CD11b adhes enh = increases human CD11b/CD18 adhesion to fibrinogen. P05107+P11215. K562 CD11b/CD18 adhesion to fibrinogen, ATPlite luminescence. activation, % at 10 µM. 93,000 compounds, 0.07% hits;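 active means 10 µM primary screen giving 50% or more activity, confirmed by 40% or more on retest at that dose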
# Mac1 fbg inh = blocks human CD11b/CD18 adhesion to fibrinogen; inhibition, % at 10 µM; 93,000 compounds, 0.54% hits; P05107+P11215; K562 CD11b/CD18 adhesion to fibrinogen, ATPlite luminescence; Mn2+ added to activate the integrin;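 active means primary inhibition of 50% or more at 10 µM, then 40% or more on retest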
# Starred values were filed as active, the others as inactive; x = no result given.
SMILES,CYP2C9 inhib,CYP2C19 act,CYP2C9 activ,CYP2C19 inh,CD11b adhes enh,Mac1 fbg inh
CCN(CC)C(=O)C1CCCN(C(=O)Nc2ccccc2)C1 (centres undefined),21.0,0.6,0.8,44.7,-2.7,-4.4
COc1ccc(CCNC(=O)CN2CCCc3ccccc32)cc1OC,59.3*,0.3,0.4,74.3*,x,x
O=C1OC(Nc2ccc3c(c2)OCO3)c2ccccc21 (centres undefined),25.6,0.4,0.7,63.7*,-0.9,-7.3
Fc1cccc(F)c1CSc1nc2ccccc2[nH]1,49.3,0.5,0.5,54.3*,-4.1,14.2
Cc1nn(CCC#N)c2nc(-c3ccccc3)cc(C(F)(F)F)c12,-0.3,0.9,1,9.5,1.0,35.7
CC(SCc1ccccc1)C(=O)Nc1ccccc1-c1ccccc1 (centres undefined),x,x,x,x,-3.3,-27.5
CCSc1nc2c(sc3ccccc32)c(=O)n1C(C)C,-23.3,1.1,1.2,-12.4,3.4,15.8
C=CCn1c(SCC(=O)Nc2ccc(-c3nc4ccc(C)cc4s3)cc2)nnc1-c1ccccc1,x,x,x,x,49.9,37.6
Cc1ccnc(NC(=O)c2ccc(N3C(=O)CCC3=O)cc2)c1,-4.1,1.1,1,-5.8,x,x
CC(OC(=O)c1cc(S(=O)(=O)Nc2ccc(F)cc2)ccc1Cl)C(=O)Nc1ccc2c(c1)OCCO2 (centres undefined),x,x,x,x,1.6,-3.3
Cc1ccc(-n2nc(C)c3c2OC(N)=C(C#N)C3c2cccs2)cc1 (centres undefined),26.9,0.9,0.7,6.8,-3.2,3.3
COc1ccc(C(=O)c2nc3c(n2O)CCCC3)cc1OC,29.6,0.9,0.7,11.7,-2.7,-26.5
Cn1nnnc1SCc1nnc(-c2ccccc2Br)o1,-5.8,0.3,1.1,65.0*,4.6,7.9
N#CC1=C(O)C(c2ccccc2)n2c1nc(=O)c1ccccc12 (centres undefined),41.6,0.9,0.6,11.7,-1.2,-7.6
Cc1ccc(-c2cc(-c3ccc(C)o3)nc(N)c2C#N)cc1,27.7,0.9,0.7,10.4,0.6,-1.5
CCOc1ccc(C2CC(=O)NC3=C2C(=O)CCC3)cc1 (centres undefined),-4.6,1.1,1,-5.7,-4.4,-4.7
COC(=O)c1ccc(OCC(=O)c2ccccc2)cc1,29.9,0.3,0.7,74.9*,-4.3,6.8
COc1cc(S(=O)(=O)Nc2c(C)cc(C)cc2C)ccc1Cl,14.2,0.6,0.9,44.5,-1.5,-7.2
COc1cccc(OCCCN2CCN(S(=O)(=O)c3ccc(NC(C)=O)cc3)CC2)c1,79.9*,0.1,0.2,86.0*,-2.7,6.3
COC(=O)c1sc2ccccc2c1NC(=O)c1coc2ccccc2c1=O,x,x,x,x,17.8,9.5
CC1CCc2c(nc3ncnn3c2N2CCN(c3ccccc3)CC2)C1 (centres undefined),90.0*,0.6,0.1,40.0,-1.1,-7.2
CSc1nc2ccc3nc(NC(=O)c4ccccc4)sc3c2s1,-6.8,1.1,1.1,-10.3,19.8,17.4
CCO/C(C)=C1\N=C(c2ccc(Cl)cc2)OC1=O,-0.5,1,1,-0.3,x,x
Cc1cccc(C)c1-n1nnnc1SCSc1nnnn1-c1c(C)cccc1C,77.1*,0.7,0.2,33.0,-1.5,27.6
Cc1nc(SCC(=O)c2ccc(F)cc2)n[nH]1,71.4*,0.4,0.3,57.7*,-0.1,-7.9
SMILES,CYP2C9 inhib,CYP2C19 act,CYP2C9 activ,CYP2C19 inh,CD11b adhes enh,Mac1 fbg inh
Cc1ccc(N2C(N)=C(C#N)C(c3cccs3)C3=C2CC(C)(C)CC3=O)cc1 (centres undefined),79.6*,0.6,0.2,42.4,8.0,-45.6
COc1cc(CSc2ncn[nH]2)c(OC)cc1CSc1ncn[nH]1,-2.3,0.4,1,62.3*,-6.6,3.3
CCC(=O)Nc1cccc(-n2nnnc2SCC(=O)NCc2ccco2)c1,-131.9,0.4,2.3*,57.8*,-1.4,-7.3
COc1cccc2cc(C(N)=O)/c(=N/NC(=O)COc3ccc(Cl)cc3)oc12,x,x,x,x,27.1,-8.4
Nc1cc(=O)nc(SCC(=O)Nc2cccc3ccccc23)n1CCc1ccccc1,-19.4,0.6,1.2,35.9,x,x
COCCNC(=O)c1ccccc1NC(=O)c1ccccc1N(C)S(=O)(=O)c1ccccc1,93.3*,0,0.1,99.7*,-6.0,-2.9
Cc1ccc(N2C(=O)CC(n3nc(C)cc3C)C2=O)cc1 (centres undefined),-24.8,1,1.2,4.3,-1.4,-15.5
CC(=O)OC(Cn1ccnc1)c1ccccc1 (centres undefined),18.1,0.8,0.8,21.8,1.2,-5.7
COC(=O)C(c1cc(OC)c(O)c(OC)c1)(N1CCNC(C)C1)C(F)(F)F (centres undefined),0.6,1.3,1,-28.0,-0.7,-1.5
O=C(OCC#CCSc1nnc(-c2ccc([N+](=O)[O-])cc2)o1)c1cccs1,6.5,1.1,0.9,-11.0,-2.0,71.8
CCOC(=O)C1=C(c2ccccc2)NC(SCC(=O)NC2CCCCC2)=C(C#N)C1c1ccco1 (centres undefined),61.0*,0.7,0.4,29.5,-1.5,2.9
O=c1ccn(-c2cccc(C(F)(F)F)c2)nc1-c1ccn(-c2cccc(Cl)c2)n1,52.2*,0.7,0.5,27.6,x,x
CC(C)(C)c1[nH]nc2c1C(c1ccc(OC(=O)c3ccco3)cc1)C(C#N)=C(N)O2 (centres undefined),71.2*,0.3,0.3,65.3*,x,x
CCOc1ccc(C(C)=O)cc1CSc1nnc(-c2cccs2)n1CC1CCCO1 (centres undefined),81.5*,0.1,0.2,89.7*,-5.5,-12.3
C/C(CC1(O)C(=O)N(Cc2ccccc2)c2ccccc21)=N\O (centres undefined),8.0,0.5,0.9,50.3*,-3.7,-16.9
COc1ccc(NC(=O)c2ccc(CNc3c(NC4CCCCC4)c(=O)c3=O)cc2)c(OC)c1,70.3*,0.9,0.3,14.8,24.6,-10.4
CN1C(=S)SC(N(O)C(=O)NC2CCCCC2)C1(C)C (centres undefined),24.5,0.9,0.8,8.5,-1.4,7.9
CCOC(=O)c1ccc(NC(=O)COC)cc1,15.5,0.8,0.8,22.6,6.0,-45.7
CCOc1ccccc1N(CC(=O)N1CCOCC1)S(=O)(=O)c1ccc(SC)cc1,38.8,0.7,0.6,29.1,4.5,-21.0
O=C1OC(Nc2ccc(F)cc2F)c2ccccc21 (centres undefined),-6.3,1,1.1,-2.5,-3.3,-8.5
CN(C)CCCNC(=O)Cc1ccc(Br)cc1,-11.8,1.1,1.1,-11.0,-2.6,6.8
O=C(CSc1nncs1)Nc1ccc(Cl)cn1,x,x,x,x,-0.3,-1.0
C=CCNC(=S)NCCCCC1NC(=S)N(CC=C)C1=O (centres undefined),x,x,x,x,1.2,12.0
